Several values for one entry are separate records, joined by “and”; a condition that tells them apart may be missing. Identical values can stand only once. Results filed as inconclusive are left out. Where a call stands in place of a potency, no number is given. Some compounds were tested as several samples or in several runs, with calls that do not always agree. Activity calls are given as the source filed them. Unless noted, calls come from the whole dose curve; as a rule, active = well fitted curve in the direction sought with a large enough effect in the repeat runs; inconclusive = weak or mixed curves; inactive = no such curve, though single readings can be large; an effect the other way counts as inactive or inconclusive.
Columns and labels:
[1] = biological target: Estrogen receptor beta (Homo sapiens) (UniProt Q92731); assay: qHTS assay to identify small molecule agonists of the estrogen receptor beta (ER-beta) signaling pathway (AID 1259377; active = well fitted activation curve with a large enough effect in the signal ratio in the repeat runs, not every such curve was filed as active; the % refers to the signal ratio)
Estrogen receptor beta (Homo sapiens), sequence (Q92731 whole entry, looked up, the tested form may be a part): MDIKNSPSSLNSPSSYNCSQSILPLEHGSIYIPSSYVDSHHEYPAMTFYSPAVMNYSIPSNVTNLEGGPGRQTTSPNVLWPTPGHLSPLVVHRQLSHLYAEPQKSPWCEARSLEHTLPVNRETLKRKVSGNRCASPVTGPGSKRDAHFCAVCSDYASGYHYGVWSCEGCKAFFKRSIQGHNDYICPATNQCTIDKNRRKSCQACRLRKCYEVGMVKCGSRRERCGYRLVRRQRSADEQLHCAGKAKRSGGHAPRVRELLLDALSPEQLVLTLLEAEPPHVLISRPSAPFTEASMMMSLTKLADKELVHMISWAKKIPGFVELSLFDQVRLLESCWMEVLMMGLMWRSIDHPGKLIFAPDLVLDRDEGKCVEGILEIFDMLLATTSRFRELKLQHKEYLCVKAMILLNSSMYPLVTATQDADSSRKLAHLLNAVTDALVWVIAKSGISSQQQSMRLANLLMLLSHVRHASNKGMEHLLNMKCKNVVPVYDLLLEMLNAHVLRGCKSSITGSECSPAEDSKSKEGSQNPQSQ
In short: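 Agonist mode cell assay in GripTite HEK293T cells expressing an ER-beta fusion that drives beta-lactamase from an Upstream Activator Sequence; 16 hr compound exposure at 37C, then 2 h LiveBLAzer B/G FRET substrate at room temperature, fluorescence read-out.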

[2] = biological target: Estrogen receptor beta (Homo sapiens) (UniProt Q92731); assay: qHTS assay to identify small molecule antagonists of the estrogen receptor beta (ER-beta) signaling pathway (AID 1259378; active = well fitted inhibition curve with a large enough effect in the signal ratio in the repeat runs, not every such curve was filed as active; the % refers to the signal ratio)
In short: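 ER-beta-UAS-bla HEK293T cells in 2% charcoal-stripped FBS medium treated with compound plus 1nM final 17-beta-estradiol for 16 hr at 37C. Beta-lactamase reporter read by FRET substrate fluorescence after 2 hours at room temperature.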

[3] = qHTS assay to identify small molecule agonists of the androgen receptor (AR) signaling pathway in the presence of an antagonist - cell viability counter screen (AID 1259379); note: nearly all actives have a fitted effect of over 25% in size; note: potency is the fitted concentration of half-maximal effect
In short: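 In MDA-kb2 cells (human breast carcinoma, MMTV-luciferase), compounds at 15 concentrations plus 3.0uM nilutamide; 16 hr, 37C, 0% CO2; CellTiter-Fluor fluorescence read for viability.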

[4] = qHTS assay to identify small molecule antagonists of the estrogen receptor beta (ER-beta) signaling pathway - cell viability counter screen (AID 1259382); note: nearly all actives have a fitted effect of over 55% in size; note: potency is the fitted concentration of half-maximal effect
In short: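 Tox21 10K library tested in qHTS format on ER-beta-bla HEK293T cells stimulated with 1nM E2; 16 hr treatment at 37C. Same-well CellTiter-Glo luminescence served as the cell viability measure.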

[5] = biological target: Estrogen receptor (Homo sapiens) (UniProt P03372); assay: qHTS assay to identify small molecule agonists of the estrogen receptor alpha (ER-alpha) signaling pathway in the presence of an antagonist (AID 1259383; calls by dose curve; note: top concentration of the series differs between compounds; nearly all actives have a fitted effect of over 15% in size)
Estrogen receptor (Homo sapiens), sequence (P03372 whole entry, looked up): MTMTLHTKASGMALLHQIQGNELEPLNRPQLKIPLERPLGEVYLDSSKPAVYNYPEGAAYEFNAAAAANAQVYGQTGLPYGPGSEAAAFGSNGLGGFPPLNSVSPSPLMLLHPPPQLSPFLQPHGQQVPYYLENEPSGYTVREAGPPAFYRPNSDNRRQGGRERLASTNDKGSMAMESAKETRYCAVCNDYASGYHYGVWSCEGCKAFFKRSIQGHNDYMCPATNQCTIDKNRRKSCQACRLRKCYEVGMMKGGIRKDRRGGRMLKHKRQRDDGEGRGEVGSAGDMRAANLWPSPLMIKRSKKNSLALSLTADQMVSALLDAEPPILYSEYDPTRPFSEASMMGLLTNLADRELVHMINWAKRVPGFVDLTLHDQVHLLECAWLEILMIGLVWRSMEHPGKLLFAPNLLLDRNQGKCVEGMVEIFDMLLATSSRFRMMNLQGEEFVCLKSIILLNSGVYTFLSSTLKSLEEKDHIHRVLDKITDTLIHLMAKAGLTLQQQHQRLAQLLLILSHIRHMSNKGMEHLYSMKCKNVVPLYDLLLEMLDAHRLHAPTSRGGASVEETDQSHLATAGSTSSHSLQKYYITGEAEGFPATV
In short: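 In VM7Luc4E2 cells, 4,000 per well, compounds at 15 concentrations were co-incubated 22hr at 37C with 10.0nM final ICI-182,780. Luminescence from the stably transfected 4×ERE-luciferase reporter was recorded 30min after ONE-Glo addition.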

[6] = qHTS assay to identify small molecule agonists or antagonists of the thyroid stimulating hormone receptor (TSHR) signaling pathway - wild type cell line counter screen (AID 1259384; calls by dose curve)
In short: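 Wild-type Hek293 cells, 800/well, 18 h at 37C, then compound with Ro20-1724 for 30 min RT. cAMP by HTRF (cAMP-d2/anti-cAMP cryptate), 1 h RT, fluorescence read. 15 concentrations, triplicates.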

[7] = biological target: Thyrotropin receptor (Homo sapiens) (UniProt P16473); assay: qHTS assay to identify small molecule antagonists of the thyroid stimulating hormone receptor (TSHR) signaling pathway (AID 1259385; calls by dose curve; note: nearly all actives have a fitted effect of over 20% in size)
Thyrotropin receptor (Homo sapiens), sequence (P16473 whole entry, looked up): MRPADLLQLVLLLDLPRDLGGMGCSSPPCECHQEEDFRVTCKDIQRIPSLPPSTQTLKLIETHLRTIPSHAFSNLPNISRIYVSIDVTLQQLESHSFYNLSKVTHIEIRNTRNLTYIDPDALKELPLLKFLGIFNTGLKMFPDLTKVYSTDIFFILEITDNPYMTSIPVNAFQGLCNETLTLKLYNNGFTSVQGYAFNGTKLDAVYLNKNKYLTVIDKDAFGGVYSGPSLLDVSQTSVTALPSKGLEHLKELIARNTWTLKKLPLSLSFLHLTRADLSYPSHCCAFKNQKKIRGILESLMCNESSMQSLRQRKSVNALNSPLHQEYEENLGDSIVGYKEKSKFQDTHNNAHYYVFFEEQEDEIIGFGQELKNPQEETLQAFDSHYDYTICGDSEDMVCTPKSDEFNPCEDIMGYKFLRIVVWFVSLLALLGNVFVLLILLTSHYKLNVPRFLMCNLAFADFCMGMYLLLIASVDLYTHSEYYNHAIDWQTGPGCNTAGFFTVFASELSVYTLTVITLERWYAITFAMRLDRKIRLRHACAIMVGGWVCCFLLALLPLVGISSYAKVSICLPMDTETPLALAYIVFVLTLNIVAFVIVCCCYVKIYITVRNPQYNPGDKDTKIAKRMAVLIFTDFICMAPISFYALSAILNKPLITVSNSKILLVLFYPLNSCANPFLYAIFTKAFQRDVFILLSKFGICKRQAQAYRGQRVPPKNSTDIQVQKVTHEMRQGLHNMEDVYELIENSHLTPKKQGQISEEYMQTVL
In short: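 TSHR-HEK293 cells (800/well) plated 18 h, then compounds with Ro20-1724 and TSH at 1.5 ng/mL final, 30 min at room temperature. cAMP quantified by HTRF (cAMP-d2/anti-cAMP-cryptate, 1 h); 15 concentrations in triplicate.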

[8] = qHTS assay to identify small molecule agonists of the estrogen receptor alpha (ER-alpha) signaling pathway in the presence of an antagonist - cell viability counter screen (AID 1259386);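 note: cells exposed to compounds for 22 h at 37 °C before the viability read; nearly all actives have a fitted effect of over 30% in size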; note: potency is the fitted concentration of half-maximal effect
In short: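 Fluorescent CellTiter-Fluor viability signal from VM7Luc4E2 cells, with the reagent added during the final hour of a 22hr compound exposure at 37C in the presence of 10.0nM ICI-182,780.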

[9] = biological target: Progesterone receptor (Homo sapiens) (UniProt P06401); assay: qHTS assay to identify small molecule agonists of the progesterone receptor (PR) signaling pathway (AID 1346784; calls by dose curve; note: nearly all actives have a fitted effect of over 30% in size; note: potency is the fitted concentration of half-maximal effect)
Progesterone receptor (Homo sapiens), sequence (P06401 whole entry, looked up): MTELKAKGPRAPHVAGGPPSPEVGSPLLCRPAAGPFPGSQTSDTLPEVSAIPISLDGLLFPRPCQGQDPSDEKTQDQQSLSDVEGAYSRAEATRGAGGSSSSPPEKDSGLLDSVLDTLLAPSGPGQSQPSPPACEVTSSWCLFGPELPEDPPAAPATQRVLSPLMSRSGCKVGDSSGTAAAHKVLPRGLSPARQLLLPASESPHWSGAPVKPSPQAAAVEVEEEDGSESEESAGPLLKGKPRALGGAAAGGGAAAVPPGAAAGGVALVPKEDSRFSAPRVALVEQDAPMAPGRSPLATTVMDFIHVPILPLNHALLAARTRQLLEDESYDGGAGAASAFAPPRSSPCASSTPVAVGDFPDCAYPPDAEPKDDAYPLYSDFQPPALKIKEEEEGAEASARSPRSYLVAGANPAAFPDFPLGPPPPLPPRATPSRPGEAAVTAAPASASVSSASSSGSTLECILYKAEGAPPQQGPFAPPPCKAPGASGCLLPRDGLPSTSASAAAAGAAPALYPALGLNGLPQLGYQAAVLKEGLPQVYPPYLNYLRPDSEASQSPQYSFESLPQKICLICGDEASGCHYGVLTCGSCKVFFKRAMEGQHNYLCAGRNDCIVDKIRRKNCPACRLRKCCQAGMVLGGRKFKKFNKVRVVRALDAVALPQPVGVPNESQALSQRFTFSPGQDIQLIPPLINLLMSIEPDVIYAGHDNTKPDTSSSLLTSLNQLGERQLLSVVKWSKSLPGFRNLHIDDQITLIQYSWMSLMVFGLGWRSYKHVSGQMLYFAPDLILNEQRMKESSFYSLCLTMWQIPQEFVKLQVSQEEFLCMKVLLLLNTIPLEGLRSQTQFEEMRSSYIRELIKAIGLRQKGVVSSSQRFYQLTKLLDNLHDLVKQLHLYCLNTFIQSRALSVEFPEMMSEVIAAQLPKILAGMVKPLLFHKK
In short: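 Cells (PR-UAS-bla HEK 293T, GripTite) were plated in assay medium containing 2% charcoal-stripped FBS and incubated 6 hr. Test compounds in DMSO were added for 16 hr at 37C. FRET substrate was then loaded for 2 hr at room temperature before fluorescence reading.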

[10] = biological target: Progesterone receptor (Homo sapiens) (UniProt P06401); assay: qHTS assay to identify small molecule antagonists of the progesterone receptor (PR) signaling pathway (AID 1346795; active = well fitted inhibition curve with a large enough effect in the signal ratio in the repeat runs, not every such curve was filed as active; the % refers to the signal ratio; note: potency is the fitted concentration of half-maximal effect)
In short: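 Antagonist mode: compounds tested against 1 nM (final) promegestone stimulation in HEK293T cells expressing PR-UAS-bla reporter, 16 hr at 37C, 5% CO2; beta-lactamase activity detected via B/G FRET substrate after 2 hr at room temperature.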

[11] = qHTS assay to identify small molecule agonists of the progesterone receptor (PR) signaling pathway - cell viability counter screen (AID 1346799; calls by dose curve; note: nearly all actives have a fitted effect of over 45% in size; note: potency is the fitted concentration of half-maximal effect)
In short: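 Cells (PR-UAS-bla HEK293T) are plated at 3,000/well in 2% charcoal-stripped FBS medium, rested 6 hr, dosed and incubated 16 hr at 37C. CellTiter-Glo is then added and luminescence measured after 30 min at room temperature.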

[12] = qHTS assay to identify small molecule antagonists of the TGF-beta/Smad signaling pathway - cell viability counter screen (AID 1346824); note: nearly all actives have a fitted effect of over 50% in size
In short: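 SBE-bla HEK 293T cells, incubated overnight, then compound plus 0.25 ng/mL TGF-beta1 (stock added) for 5 hr at 37 C. Viability was read in the same wells by CellTiter-Glo luminescence after 30 min at room temperature.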

[13] = qHTS assay to identify small molecule agonists of the TGF-beta/Smad signaling pathway - cell viability counter screen (AID 1346829); note: top concentration of the series differs between compounds; nearly all actives have a fitted effect of over 45% in size
In short: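 Luminescence from CellTiter-Glo, read after a 30 min room-temperature incubation, gives cell viability of SBE-bla HEK 293T cells treated 5 hr with compounds at 37 C.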

[14] = qHTS assay to identify small molecule agonists of the TGF-beta/Smad signaling pathway (AID 1346859; active = well fitted activation curve with a large enough effect in the signal ratio in the repeat runs, not every such curve was filed as active; the % refers to the signal ratio; note: series mostly up to about 77 µM)
In short: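 Reporter line: HEK 293T with stably integrated SBE-controlled beta-lactamase. Compound exposure lasts 5 hr at 37 C and 5% CO2; substrate loading follows for 2 hr at room temperature, with emission read at 460 and 530 nm.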

[15] = biological target: Thyrotropin-releasing hormone receptor (Homo sapiens) (UniProt P34981); assay: qHTS assay to identify small molecule antagonists of the thyrotropin-releasing hormone receptor (TRHR) signaling pathway (AID 1346877; active = well fitted inhibition curve with a large enough effect in the repeat runs, not every such curve was filed as active; note: potency is the fitted concentration of half-maximal effect)
Thyrotropin-releasing hormone receptor (Homo sapiens), sequence (P34981 whole entry, looked up): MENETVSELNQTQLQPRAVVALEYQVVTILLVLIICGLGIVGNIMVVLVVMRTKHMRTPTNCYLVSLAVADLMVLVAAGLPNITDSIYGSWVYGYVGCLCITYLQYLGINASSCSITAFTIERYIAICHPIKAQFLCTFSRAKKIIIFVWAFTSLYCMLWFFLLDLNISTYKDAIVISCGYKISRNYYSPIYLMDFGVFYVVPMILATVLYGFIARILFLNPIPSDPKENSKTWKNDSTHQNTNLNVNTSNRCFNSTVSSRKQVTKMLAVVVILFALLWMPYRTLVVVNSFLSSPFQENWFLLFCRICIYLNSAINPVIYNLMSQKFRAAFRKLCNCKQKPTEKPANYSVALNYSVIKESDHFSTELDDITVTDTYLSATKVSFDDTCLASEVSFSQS
In short: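 In this cell-based calcium flux format, HEK293 cells expressing TRHR received test compound for 5 min before the agonist TRH (1 nM final). Dye loading lasted 2 h at 37 °C.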

[16] = biological target: Thyrotropin-releasing hormone receptor (Homo sapiens) (UniProt P34981); assay: qHTS assay to identify small molecule agonists of the thyrotropin-releasing hormone receptor (TRHR) signaling pathway (AID 1346891; calls by dose curve; note: potency is the fitted concentration of half-maximal effect; for activation: series mostly up to about 58 µM)
In short: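 Cells: TRHR-Hek293, seeded and incubated 18 h. Dye loading: 2 h at 37 °C. Compound added from DMSO stock by pin tool. Read-out: kinetic calcium fluorescence over 3 min.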

[17] = Human pregnane X receptor (PXR) small molecule agonists, qHTS cell viability counter screen (AID 1346977); note: nearly all actives have a fitted effect of over 50% in size; note: potency is the fitted concentration of half-maximal effect
In short: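 Cytotoxicity counter screen run in the same wells as the PXR luciferase assay, using PXR-Luc HepG2 cells in charcoal-stripped serum medium. Viability: CellTiter-Fluor fluorescence after 24hr compound treatment.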

[18] = qHTS assay to identify small molecule antagonists of the progesterone receptor (PR) signaling pathway - cell viability counter screen (AID 1346798); note: nearly all actives have a fitted effect of over 50% in size; note: potency is the fitted concentration of half-maximal effect
In short: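 Counter screen for cytotoxicity: viability of PR-UAS-bla HEK293T cells was measured with CellTiter-Glo luminescence following 16 hr compound exposure in the presence of R5020.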

[19] = qHTS assay to identify small molecule agonists of the estrogen receptor beta (ER-beta) signaling pathway - cell viability counter screen (AID 1259380); note: nearly all actives have a fitted effect of over 30% in size; note: potency is the fitted concentration of half-maximal effect
In short: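 Viability of ER-beta-UAS-bla HEK293T cells was determined by CellTiter-Glo luminescence following 16 hr treatment with test compounds at 37C.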

[20] = biological target: Androgen receptor (Homo sapiens) (UniProt P10275); assay: qHTS assay to identify small molecule agonists of the androgen receptor (AR) signaling pathway in the presence of an antagonist (AID 1259381; calls by dose curve; note: nearly all actives have a fitted effect of over 15% in size)
Androgen receptor (Homo sapiens), sequence (P10275 whole entry, looked up): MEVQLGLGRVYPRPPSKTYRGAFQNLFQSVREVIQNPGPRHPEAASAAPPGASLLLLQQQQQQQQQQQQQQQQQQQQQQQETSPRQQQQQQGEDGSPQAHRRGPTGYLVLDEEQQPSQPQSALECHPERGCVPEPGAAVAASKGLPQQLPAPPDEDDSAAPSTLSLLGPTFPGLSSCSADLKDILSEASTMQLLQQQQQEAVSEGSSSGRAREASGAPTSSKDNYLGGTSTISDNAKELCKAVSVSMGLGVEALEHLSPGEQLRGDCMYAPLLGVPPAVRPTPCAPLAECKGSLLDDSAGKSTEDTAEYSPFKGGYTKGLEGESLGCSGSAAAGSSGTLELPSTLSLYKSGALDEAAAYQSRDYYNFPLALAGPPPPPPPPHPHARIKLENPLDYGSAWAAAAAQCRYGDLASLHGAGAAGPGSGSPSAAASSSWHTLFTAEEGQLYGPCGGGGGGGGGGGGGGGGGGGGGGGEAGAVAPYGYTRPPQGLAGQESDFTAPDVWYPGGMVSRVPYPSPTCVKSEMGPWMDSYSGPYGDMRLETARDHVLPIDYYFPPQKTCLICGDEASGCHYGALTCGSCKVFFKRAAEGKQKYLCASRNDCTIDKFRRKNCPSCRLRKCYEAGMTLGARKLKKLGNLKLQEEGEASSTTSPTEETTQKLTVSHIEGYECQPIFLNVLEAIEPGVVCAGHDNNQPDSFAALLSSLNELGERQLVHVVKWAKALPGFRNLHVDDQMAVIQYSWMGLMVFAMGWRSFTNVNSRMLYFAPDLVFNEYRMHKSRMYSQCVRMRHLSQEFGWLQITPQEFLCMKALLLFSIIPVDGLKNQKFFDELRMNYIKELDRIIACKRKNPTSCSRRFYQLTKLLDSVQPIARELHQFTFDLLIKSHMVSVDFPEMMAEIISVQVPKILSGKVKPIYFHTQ
In short: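 Here, 15-concentration compound series were pin-transferred onto MDA-kb2 MMTV-luciferase cells already dosed with nilutamide (3.0uM final). After 16hr at 37C, ONE-Glo was added and luminescence read 30min later at room temperature.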

Row | Compound | outcome [1] | Potency [2] | Potency [3] | Potency [4] | Potency [5] | Potency [6] | Potency [7] | Potency [8] | Potency [9] | Potency [10] | Potency [11] | Potency [12] | Potency [13] | outcome [14] | Potency [15] | Potency [16] | Potency [17] | Potency [18] | Potency [19] | Potency [20]
1 | Cc1cccc(O)c1C | inactive | inactive | inactive | inactive | inactive | inactive | inactive | inactive | 24.2 µM (active) and inactive | inactive | inactive | inactive | inactive | inactive | inactive | inactive | inactive |  |  | 
2 | CC(C(O)c1ccc(O)cc1)N1CCC(Cc2ccccc2)CC1 (centres undefined) | inactive | inactive | inactive | inactive | inactive |  |  | inactive |  | inactive |  | inactive | inactive | inactive | inactive | inactive | inactive | inactive |  | 
3 | C[N+]1([O-])CCOCC1 | inactive | inactive | inactive | inactive |  |  | inactive | inactive | inactive | inactive | inactive | inactive | inactive | inactive | inactive | inactive | inactive | inactive | inactive | 
4 | Cc1scc2c1N(C(=O)CN1CCN(C)CC1)c1ccccc1NC2=O | inactive | inactive | inactive | inactive | inactive |  | inactive | inactive | inactive | inactive | inactive | inactive | inactive | inactive | inactive | inactive | inactive | inactive |  | 
5 | Oc1c(Cl)cc(Cl)c(Cl)c1Cc1c(O)c(Cl)cc(Cl)c1Cl | inactive |  | 8.61 µM (active) and 9.69 µM (active) and 9.44 µM (active) | 48.4 µM (active) and 34.4 µM (active) and inactive |  | inactive | inactive | 13.3 µM (active) |  | 48.6 µM (active) |  | inactive |  | inactive | 12 µM (active) and 26.9 µM (active) | 30.8 µM (active) and 34.7 µM (active) and inactive | 2.72 µM (active) and 1.72 µM (active) and 6.68 µM (active) | 43.1 µM (active) | 60.9 µM (active) and 30.6 µM (active) | inactive
6 | CCOC(=O)C(C)C(C)=O (centres undefined) | inactive | inactive | inactive | inactive |  | inactive | inactive | inactive | inactive | inactive | inactive | inactive | inactive | inactive | inactive | inactive | inactive | inactive |  | 
7 | C/C=C/c1ccc(OCC)c(O)c1 | inactive | inactive | inactive | inactive |  |  | inactive | inactive | inactive | inactive | inactive | inactive |  | inactive | inactive | inactive | inactive | inactive | inactive | 
8 | C=C(C)C1CC=C(C)C(OC(C)=O)C1 (centres undefined) | inactive | inactive | inactive | inactive | inactive | inactive | inactive | inactive | inactive | inactive | inactive | inactive |  | inactive |  |  | inactive | inactive |  | 
9 | COC(c1ccccc1)(c1ccccc1)[C@H](Oc1nc(C)cc(C)n1)C(=O)O | inactive | inactive | inactive | inactive |  | inactive | inactive | inactive | inactive | inactive | inactive | inactive | inactive | inactive |  |  | inactive |  |  | 
10 | O=c1n(CC2CO2)c(=O)n(CC2CO2)c(=O)n1CC1CO1 (centres undefined) | inactive | inactive |  | inactive | inactive |  | inactive | inactive | inactive |  |  | inactive | inactive | inactive | inactive | inactive | 50.1 µM (active) and 54.5 µM (active) |  |  | 
11 | Nc1nc(=S)c2[nH]cnc2[nH]1 | inactive | inactive | inactive |  | inactive | inactive | inactive | inactive | inactive | inactive | 4.73 µM (active) | inactive |  | inactive | inactive | inactive | inactive |  |  | inactive
12 | O=C(Cl)c1cccc(C(=O)Cl)c1 | inactive | inactive | inactive | inactive |  | inactive | inactive | inactive | inactive | inactive | inactive | inactive | inactive | inactive | inactive | inactive | inactive | inactive |  | 
13 | c1cnc2cc3c(cc2n1)C1CNCC3C1 | inactive | inactive | inactive | inactive | inactive |  |  | inactive | inactive | inactive | inactive | inactive | inactive | inactive | inactive | inactive | inactive | inactive |  | 
14 | Cc1occc(=O)c1OC(=O)C(C)C | inactive |  | inactive | inactive |  | inactive | inactive | inactive | inactive | inactive | inactive | inactive | inactive | inactive | inactive | inactive | inactive | inactive | inactive | 
15 | O=C(O)Cn1cnnn1 | inactive | inactive | inactive | inactive | inactive | inactive | inactive | inactive | inactive | inactive |  | inactive | inactive | inactive | inactive | inactive | inactive | inactive |  | inactive

Source: PubChem BioAssay (Tox21)
